Consider 22 compounds from PubChem BioAssay (NCATS).

Several values for one entry are separate records, joined by “and”; a condition that tells them apart may be missing. Equal values may be shown once. Inconclusive results are not listed. More than one record can exist for a structure, and the calls need not agree. Activity calls are given as the source filed them. The call rests on the fitted dose curve; in most records, active means well fitted curve in the direction sought with a large enough effect; inconclusive means small, poorly fitted or top-dose-only effect, or another doubt; inactive means no such curve, though single readings can be large; an effect the other way counts as inactive or inconclusive.

In test [1] the target is Glutathione peroxidase 1 (Homo sapiens) (UniProt P07203). As to the kind of experiment: Primary qHTS Assay for Inhibitors of Recombinant Selenoprotein Glutathione Peroxidase 1 (GPX1) (AID 1845191). Further: nearly all actives have a fitted effect of over 65% in size. On activity, negative = inhibition: on the % scale 0 is the no-effect control and ±100 the full control effect. The method, boiled down:
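Recombinant GPX1 (10 nM final) was preincubated with compound for 30 min at room temperature, then reacted with 1 mM GSH, 0.5 mM CHP, 0.5 mM NADPH and 100 nM glutathione reductase; NADPH fluorescence (340/450 nm) was read at 0 and 15 min.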
A general note: Quantitative high-throughput screening tests each substance at several concentrations.

Test [2] concerns the target Phospholipid hydroperoxide glutathione peroxidase GPX4 (Homo sapiens) (UniProt P36969). As to the kind of experiment: Primary qHTS Assay for Inhibitors of Recombinant Selenoprotein Glutathione Peroxidase 4 (GPX4) (AID 1845192). Further: nearly all actives have a fitted effect of over 65% in size. Further: potency means the concentration at half of the fitted maximal effect. A digest of the protocol:
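GR-coupled readout: 100 nM GR, 1 mM GSH, 0.5 mM NADPH; NADPH fluorescence (ex 340/em 450 nm) read at t=0 and after 15 min RT. GPX4 200 nM, preincubated 30 min with compound; substrate 0.5 mM CHP.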

A short description of test [3]: Primary fluorescence-based thiol-reactive (MSTI) qHTS assay for identification of artifact compounds. (AID 1845221). Further: nearly all actives have a fitted effect of over 65% in size. Further: potency means the concentration at half of the fitted maximal effect.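 On activity change, negative = thiol reactive: series mostly up to about 54 µM; thiol-reactive compounds lower the probe fluorescence signal.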 The method, boiled down: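 One-hour, room-temperature, dark incubation of compound with 4 uM MSTI in PBS (pH 7.4, 2% DMSO) precedes a fluorescence read at 525 nm excitation, 598 nm emission; Hill-equation fitting yields concentration-response values.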

In test [4] the test system is Nanoluciferase (engineered Oplophorus gracilirostris luciferase). As to the kind of experiment: Primary Nanoluciferase (NLuc) qHTS assay for identification of artifact compounds. (AID 1845222).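 Further: NLuc secreted into diluted conditioned medium of S16 cells; series mostly up to about 54 µM; 0% = DMSO and -100% = no enzyme.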 A digest of the protocol:
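Concentration-response data were obtained by luminescence after 5 min with Nano-Glo substrate at 1:100. The enzyme was diluted S16 NLuc-expressing cell medium, preincubated with compound for 15 min at RT. Curves were fitted with a 4-parameter Hill model.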

Test [5] is described as follows: Primary redox qHTS assay for identification of artifact compounds. (AID 1845223).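 Further: 0% = DMSO and 100% = reference compound.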 A digest of the protocol:
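Amplex Red (25 uM) and HRP (250 mU/mL) in HBSS, with compounds for 15 min, then 250 uM DTT for 30 min, room temperature, dark. Fluorescence 525/598 nm read; normalized to DMSO and 10 uM DA3003; Hill fit.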

Test [6] addresses Luciferin 4-monooxygenase (Photinus pyralis) (UniProt P08659). Description: Primary firefly luciferase (FLuc) qHTS assay for identification of artifact compounds. (AID 1845220). Further: nearly all actives have a fitted effect of over 60% in size. The method, boiled down:
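Reaction readout was CCD-imaged luminescence, taken 5 min after adding 10 nM purified firefly enzyme to compound-treated wells holding 10 uM luciferin and ATP in pH 7.6 buffer.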

Chain of Glutathione peroxidase 1 (Homo sapiens) (P07203 whole entry, looked up): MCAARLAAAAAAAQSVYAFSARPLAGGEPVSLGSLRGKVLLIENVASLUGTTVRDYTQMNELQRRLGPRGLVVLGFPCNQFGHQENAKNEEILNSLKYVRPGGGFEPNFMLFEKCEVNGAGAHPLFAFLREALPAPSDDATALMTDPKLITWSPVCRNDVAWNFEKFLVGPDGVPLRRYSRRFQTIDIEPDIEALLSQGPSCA
Chain of Phospholipid hydroperoxide glutathione peroxidase GPX4 (Homo sapiens) (P36969 whole entry, looked up): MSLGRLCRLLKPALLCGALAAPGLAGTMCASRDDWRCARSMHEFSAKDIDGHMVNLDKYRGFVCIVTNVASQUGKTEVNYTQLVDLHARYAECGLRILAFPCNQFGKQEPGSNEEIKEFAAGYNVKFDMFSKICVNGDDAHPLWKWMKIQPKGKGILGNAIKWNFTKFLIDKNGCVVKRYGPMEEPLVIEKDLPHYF

For `O=C(/C=C/c1ccc(O)cc1)OC[C@]12O[C@H]1[C@@H](O)[C@@H]1C=CO[C@@H](O[C@@H]3O[C@H](CO)[C@@H](O)[C@H](O)[C@H]3O)[C@@H]12`, the Potency result in test [1], in test [2], in test [3] and in test [4] was “inactive” throughout.

In the case of `O=C(OCC12OC1C=CC(OC(=O)c1ccccc1)C2O)c1ccccc1` (stereo not given), the Potency result in test [1], in test [2], in test [3] and in test [4] was “inactive” in each case.

As for `COc1cc(/C=C/C(=O)OC[C@H]2O[C@H](O[C@]3(CO)O[C@H](CO)[C@@H](O)[C@@H]3O)[C@H](O)[C@@H](O)[C@@H]2O)cc(OC)c1O`, the Potency result in test [1], in test [2], in test [3], in test [4] and in test [5] was “inactive” each time.

In the case of `CCOc1nc2cccc(C(=O)OCc3oc(=O)oc3C)c2n1Cc1ccc(-c2ccccc2-c2noc(O)n2)cc1`, the Potency result in test [1], in test [3] and in test [5] was “inactive” throughout. Besides, the Potency result in test [2] was “inactive and 12.6 µM (active)”.

For the compound `O=C1C[C@@H](c2ccc(O)cc2)Oc2cc(O)ccc21`, the Potency result in test [1], in test [2], in test [3] and in test [4] was “inactive” each time.

With `CC1(C)CC2C3=CCC4C5(C)CCC(OC6OC(CO)C(O)C(OC7OC(CO)C(O)C(OC8OC(CO)C(O)C(OC9OC(COC%10OC(CO)C(O)C(O)C%10O)C(O)C(O)C9O)C8O)C7O)C6O)C(C)(C)C5CCC4(C)C3(C)CCC2(C(=O)O)CC1O` (stereo not given), the activity, negative = inhibition in test [1] was -11.7% [at 9.52 µM] (inactive). Besides, in test [2], the outcome was “inactive [at 9.73 µM]”. The activity change, negative = thiol reactive in test [3] was 31.3% [at 11.5 µM] (inactive). In addition, the redox activity (% of DA3003) in test [5] was 10.1% [at 11.5 µM] (inactive).

Turning to `CCC(=O)N[C@@H]1Cc2ccccc2[C@H](c2ccccc2)C1`, the Potency entry in test [1], in test [2], in test [3], in test [4] and in test [5] was “inactive” throughout.

As to `COc1ccc([C@H]2Cc3cccc(O)c3C(=O)O2)cc1`, the Potency result in test [1], in test [2], in test [3], in test [4] and in test [5] was “inactive” each time.

With `COc1cc(NC(=O)c2ccccn2)ccc1Cl`, the Potency entry in test [1], in test [2], in test [3] and in test [5] was “inactive” in each case.

For the compound `C/C(=C\CCC(C)(O)c1ccc(C)cc1)C(=O)O` (stereo not given), the Potency result in test [1], in test [2], in test [3], in test [4] and in test [5] was “inactive” each time.

On to `Oc1ccc([C@H]2COc3cc(O)ccc3C2)cc1`, for which the Potency entry in test [1], in test [2], in test [3], in test [4] and in test [5] was “inactive” throughout.

Consider `COc1cc(C/C(=C/NC(C)=O)N(CC(=O)Cc2ccccc2)C(C)=O)cc2c1OCO2`, for which the Potency entry in test [1], in test [2], in test [3] and in test [4] was “inactive” each time.

Consider `CN(C)c1cccc(-c2c3c(=O)n(-c4ccccc4Cl)[nH]c3cc(=O)n2C)c1`, for which the Potency entry in test [1], in test [6], in test [4] and in test [5] was “inactive” throughout. Besides, in test [3], the Potency is 1.89 µM (active).

As to `COc1c(OC2OC(CO)C(O)C(O)C2O)ccc(O)c1C(=O)OCc1ccccc1O[C@@H]1O[C@H](CO)[C@@H](O)[C@H](O)[C@H]1O` (stereo not given in full), the Potency result in test [1], in test [2], in test [4] and in test [5] was “inactive” throughout.

As for `C=C1CCC(OC(C)=O)C2(C)CC3(O)OC(=O)C(C)=C3CC12` (stereo not given), the Potency result in test [1], in test [6], in test [3], in test [4] and in test [5] was “inactive” in each case.

Take `NCc1ccc(OCCCc2sc(-c3ccc4c(c3)/C(=N/Nc3nc5ccccc5s3)CCC4)nc2C(=O)O)cc1`: the Potency entry in test [1], in test [2] and in test [5] was “inactive” in each case.

Turning to `COc1ccc2cc(OCC3(C(=O)O)CN(C(=O)c4ccc(F)cc4)C3)ccc2c1`, the Potency result in test [1], in test [6] and in test [3] was “inactive” throughout.

Turning to `OC[C@H]1O[C@@H](Oc2cc(O)cc(-c3cc4ccc(O)cc4o3)c2)[C@H](O)[C@@H](O)[C@@H]1O`, the Potency result in test [1] and in test [5] was “inactive” each time. The Potency in test [2] is 8.81 µM (active).

Consider `C/C=C/C=C/C=C/C(=O)O[C@@H]1C=C(CO)C(O)(C(=O)O)[C@@]2(C)CCCC(C)(C)[C@H]12` (stereo not given in full), for which the Potency result in test [1], in test [6] and in test [3] was “inactive” throughout.

With `C=C(C)C(=O)O[C@H]1C[C@@](C)(OC(C)=O)[C@@]2(O)CC[C@@](C)(O)[C@H](OC(C)=O)[C@@]23OC(=O)C(COC)=C13`, the Potency entry in test [1], in test [6] and in test [4] was “inactive” throughout.

`CCNC(=O)CCC/C=C\C[C@@H]1[C@@H](/C=C/C(O)CCc2ccccc2)[C@@H](O)C[C@@H]1O` (stereo not given in full): the Potency entry in test [1], in test [6], in test [3] and in test [4] was “inactive” each time.

On to `COc1ccc(/C=C/C(=O)O[C@@H]2[C@@H](O)[C@H](C)O[C@@H](OC3C4C=COC(O[C@@H]5O[C@H](CO)[C@@H](O)[C@H](O)[C@H]5O)C4C4(CO)OC34)[C@@H]2O)cc1OC` (stereo not given in full), for which the Potency entry in test [1], in test [2], in test [4] and in test [5] was “inactive” throughout.
